# Data from PubChem BioAssay.
# Experiment: JC-1 mitochondrial signal, unstimulated MM1S myeloma – cell-based, JC-1 fluorescence, 24 h, 100 nL compound, profiling panel (AID 1170); note: test concentration not given here
# Conditions: MM1S mitochondrial potential, higher = more signal
row,Compound,z-score
1,C=C(COC)/C(=C/C[C@@H](OC(C)=O)c1ccc(CO)o1)c1cnc2ccccc2c1,1.33
2,COc1ccc(C#Cc2ccc3c(c2)[C@]2(C(=O)N3)[C@H](c3ccccc3OCCO)N3[C@H](c4ccccc4)[C@H](c4ccccc4)OC(=O)[C@H]3[C@@H]2C(=O)O)cc1,-1.9
3,COc1ccc([Si](C)(C)[C@@H]2[C@@H](CC(=O)N3Cc4ccccc4C[C@H]3CO)O[C@]3(C(=O)N(C)c4c(Br)cc(C)cc43)[C@H]2C)cc1,-2.23
4,C=C(CCCC)C(=O)CC[C@@H](OC(=O)c1cccnc1)c1ccc(CO)o1,-0.0347
5,Cc1ccc(S[C@]2(C(=O)NCC(C)C)CC(=O)N(Cc3cc(C(F)(F)F)cc(C(F)(F)F)c3)[C@@H]2c2ccc(CO)cc2I)cc1,-1.01
6,CO[C@H]1O[C@H](CO)[C@@H](OC(=O)Nc2ccc(Br)cc2)[C@H](OC(=O)c2cc3ccccc3[nH]2)[C@H]1OC(=O)c1cc2ccccc2[nH]1,-0.634
7,CCc1oc(CC[C@@H](CO)NC(=O)NCCn2cc(C3(O)CCCCC3)nn2)c(C(=O)OC)c1C(=O)OC,0.14
8,COc1ccc(C(=O)Nc2ccc(CN3C(=O)[C@@]4(O[C@@H](CCn5cc([C@H](O)c6ccccc6)nn5)[C@H]([Si](C)(C)c5ccc(OC)cc5)[C@H]4C)c4ccccc43)cc2)cc1,-2.26
9,Cc1ccc(C(C)CC(O)C2C=CC3C(=O)N(c4ccccc4)C(=O)C3N2Nc2ccc([N+](=O)[O-])cc2)o1 (stereo not given),-1.54
10,COCCCNC(=O)[C@@]1(Cc2ccccc2N=[N+]=[N-])N=C(c2ccc(OCCCO)cc2)O[C@H]1c1ccccc1N=[N+]=[N-],-2.03
11,COCCOC(=O)N1C(=O)[C@@]2(c3cc(C#Cc4ccc(OC)cc4)ccc31)[C@H](c1ccccc1OCCO)N1[C@H](c3ccccc3)[C@H](c3ccccc3)OC(=O)[C@H]1[C@@H]2C(=O)N1CCN(c2ncccn2)CC1,-1.37
12,COc1cc2c(cc1OC)CN(C(=O)[C@H]1[C@@H]3C(=O)O[C@@H](c4ccccc4)[C@@H](c4ccccc4)N3[C@@H](c3ccc(O)cc3)[C@]13C(=O)Nc1ccc(C#CC4=CCCCC4)cc13)CC2,-0.101
13,CCCCc1cn(C[C@H](Cc2ccccc2)NC(=O)N[C@H](CO)CCc2oc(C(C)=O)c(C(=O)OC)c2C(=O)OC)nn1,1
14,CN(C)C(=O)[C@]1(Cc2ccccc2N=[N+]=[N-])N=C(c2ccc(OCCCO)cc2)O[C@@H]1c1ccccc1,-1.27
15,C=CCNC(=O)[C@@H]1[C@H]2C(=O)O[C@H](c3ccccc3)[C@H](c3ccccc3)N2[C@H](c2ccc(OCCO)cc2)[C@@]12C(=O)Nc1ccc(C#CCCO)cc12,-0.183
16,[N-]=[N+]=NCc1ccccc1C[C@]1(C(=O)N2CCOCC2)N=C(c2ccc(OCCCO)cc2)O[C@H]1c1ccccc1N=[N+]=[N-],-1.47
17,C=CCNC(=O)[C@H]1[C@@H]2C(=O)O[C@@H](c3ccccc3)[C@@H](c3ccccc3)N2[C@@H](c2ccc(OCCO)cc2)[C@]12C(=O)Nc1ccc(C#CC3=CCCCC3)cc12,-1.32
18,COC(=O)[C@@]1(Cc2ccc(OC)cc2)[C@H]2c3cc(C(=O)N4CCCC4)n(Cc4ccccc4)c3C[C@H]2CN1C(=O)c1ccccc1,-1.3
19,CCCC[C@@H]1C[C@H]1[C@@H](NC(=O)c1ccco1)c1ccc(C(=O)OC)cc1,-1.19
20,C=CCOC(=O)[C@H]1[C@@H]2C(=O)O[C@@H](c3ccccc3)[C@@H](c3ccccc3)N2[C@@H](c2ccc(OCCOC(=O)[C@H]3C[C@H]4C(=O)N[C@@H](CC(C)C)C(=O)N4[C@H]3c3ccc(O)cc3)cc2)[C@]12C(=O)Nc1ccc(I)cc12,-0.859
21,COC(=O)c1c(CC[C@@H](CO)NC(=O)N[C@@H](C)Cn2cc(C3(O)CCCCC3)nn2)oc(C(C)=O)c1C(=O)OC,0.414
22,CC(C)N1C(=O)[C@@]2(Cc3ccccc31)c1ccccc1C(=O)N(C1CCCCC1)[C@H]2c1ccc(CO)cc1,-1.79
23,CN(C)CCCNC(=O)[C@@]1(c2ccc([N+](=O)[O-])cc2)CC(=O)N(C2CCCCC2)[C@@H]1c1ccc(CO)cc1I,-2.31
24,CCOC(=O)C[C@H]1[C@H](OC(=O)c2ccc(C(=O)c3ccccc3)cc2)[C@@H](NC(=O)c2ccc(-c3ccccc3)cc2)c2cc(OCCCO)ccc2N1C(=O)c1ccccc1,-0.117
25,C=CCNC(=O)[C@@H]1[C@H]2C(=O)O[C@H](c3ccccc3)[C@H](c3ccccc3)N2[C@H](c2ccc(OCCO)cc2)[C@@]12C(=O)Nc1ccc(C#Cc3ccc(OC)cc3)cc12,-0.913
